Reference: PubChem BioAssay AID1159580 (chemical genetic matrix, 2015)
Several values for one entry are separate records, joined by “and”; a condition that tells them apart may be missing. Identical values can stand only once. About 2,000 (36%) of roughly 5,500 compounds were called active. About 18% were inconclusive and are not listed. Rule as the data show it: active = normalized growth mostly below about 0.91 (no sharp cut-off); inconclusive = no clear call, values can overlap the other calls; inactive = mostly above about 0.92. Some of the results follow.

Assay: chemical genetic growth profiling, strain panel (AID 1159580);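 also: tested at 20 µM; growth read once vehicle control cultures reached saturation at 30 °C; 1 = growth at the plate median or of vehicle wells; lower values mean less growth of the strain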
Conditions: S. cerevisiae deletion strains, growth OD

Measured: normalized growth

O=C(O)/C=C/c1ccc(O)c(O)c1
inactive: locus YAL021C, strain ccr4, hits give low values 0.981 | locus YAL026C, strain drs2, hits give low values 1 | locus YAL030W, strain snc1, hits give low values 1 | locus YAL040C, strain CLN3, hits give low values 1.02 | locus YBL061C, strain skt5, hits give low values 0.996 | locus YBR009C, strain hhf1, hits give low values 0.995 | locus YBR021W, strain FUR4, hits give low values 1.01 | locus YBR023C, strain chs3, hits give low values 1 | locus YBR171W, strain sec66, hits give low values 1 | locus YBR229C, strain ROT2, hits give low values 1.01 | locus YBR231C, strain swc5, hits give low values 1 | locus YBR279W, strain paf1, hits give low values 0.995 | locus YCL011C, strain gbp2, hits give low values 1.01 | locus YCL016C, strain dcc1, hits give low values 1 | locus YCL029C, strain bik1, hits give low values 1.01 | locus YCL061C, strain MRC1 (second series), hits give low values 1.01 | locus YCL061C, strain MRC1, hits give low values 1 | locus YCL069W, strain vba3, hits give low values 1 | locus YCR088W, strain abp1, hits give low values 1 | locus YDL005C, strain med2, hits give low values 1 | locus YDL035C, strain GPR1, hits give low values 1.02 | locus YDL040C, strain nat1, hits give low values 1 | locus YDL074C, strain BRE1, hits give low values 1.05 | locus YDL101C, strain DUN1, hits give low values 1.01 | locus YDL134C, strain PPH21, hits give low values 1 | locus YDL185W, strain tfp1, hits give low values 1 | locus YDL192W, strain arf1, hits give low values 1 | locus YDR001C, strain nth1, hits give low values 1 | locus YDR069C, strain doa4, hits give low values 1.01 | locus YDR101C, strain arx1, hits give low values 1 | locus YDR137W, strain rgp1, hits give low values 0.998 | locus YDR150W, strain NUM1, hits give low values 1.01 | locus YDR159W, strain sac3, hits give low values 1 | locus YDR162C, strain NBP2, hits give low values 1 | locus YDR195W, strain ref2 0.977 | locus YDR297W, strain sur2, hits give low values 1.01 | locus YDR318W, strain mcm21, hits give low values 1 | locus YDR334W, strain swr1, hits give low values 0.993 | locus YDR335W, strain msn5, hits give low values 0.99 | locus YDR388W, hits give low values 1.01 | locus YDR392W, strain spt3, hits give low values 1.03 | locus YDR502C, strain sam2, hits give low values 0.996 | locus YEL003W, strain gim4, hits give low values 1.01 | locus YEL037C, strain rad23, hits give low values 0.991 | locus YEL061C, strain CIN8 (second series), hits give low values 1 | locus YEL061C, strain CIN8, hits give low values 1.01 | locus YER002W, strain NOP16, hits give low values 1.02 | locus YER015W, strain faa2, hits give low values 1 | locus YER016W, strain bim1, hits give low values 1.01 | locus YER110C, hits give low values 1.02 | locus YER111C, strain swi4, hits give low values 0.981 | locus YER155C, strain BEM2 (second series), hits give low values 1.03 | locus YER155C, strain BEM2, hits give low values 1 | locus YER167W, strain BCK2, hits give low values 1.02 | locus YFR010W, strain ubp6, hits give low values 1 | locus YGL078C, strain dbp3, hits give low values 0.997 | locus YGL086W, strain mad1, hits give low values 1.03 | locus YGL167C, strain pmr1, hits give low values 1 | locus YGL173C, strain kem1, hits give low values 1 | locus YGL227W, strain vid30, hits give low values 1.01 | locus YGL240W, strain doc1, hits give low values 1 | locus YGL248W, strain PDE1, hits give low values 0.999 | locus YGL253W, strain hxk2, hits give low values 1 | locus YGR078C, strain PAC10, hits give low values 1 | locus YGR135W, strain pre9, hits give low values 1.01 | locus YGR229C, strain SMI1, hits give low values 1.01 and 1.04 | locus YGR252W, strain gcn5, hits give low values 0.981 | locus YHR013C, strain ard1, hits give low values 0.993 | locus YHR027C, strain rpn1, hits give low values 0.992 | locus YHR030C, strain SLT2, hits give low values 1.01 | locus YHR079C, strain IRE1 (second series), hits give low values 1.03 | locus YHR079C, strain IRE1, hits give low values 0.993 | locus YHR094C, strain hxt1, hits give low values 1.01 | locus YHR129C, strain ARP1, hits give low values 1.02 | locus YHR142W, strain chs7, hits give low values 1.01 | locus YHR200W, strain rpn10, hits give low values 1.03 | locus YIL066C, strain RNR3, hits give low values 1.01 | locus YIL073C, strain SPO22, hits give low values 1.04 | locus YIL125W, strain kgd1, hits give low values 1.01 | locus YIR030C, strain dcg1, hits give low values 1 | locus YJL092W, strain hpr5, hits give low values 1 | locus YJL095W, strain BCK1 (second series), hits give low values 0.994 | locus YJL095W, strain BCK1, hits give low values 0.996 and 1.01 | locus YJL115W, strain asf1, hits give low values 0.991 | locus YJL129C, strain trk1, hits give low values 1 | locus YJL134W, strain LCB3, hits give low values 1.01 | locus YJL154C, strain vps35, hits give low values 0.999 | locus YJL164C, strain tpk1, hits give low values 1.01 | locus YJL166W, strain qcr8, hits give low values 1 | locus YJL168C, strain set2, hits give low values 1 | locus YJL187C, strain SWE1 (second series), hits give low values 1 | locus YJL187C, strain SWE1, hits give low values 0.998
